Our source for the Potency values is PubChem BioAssay (NCATS).

Assay [1] has as its target Calcium and integrin-binding protein 1 (Homo sapiens) (UniProt Q99828). The assay is described as follows: Primary qHTS for Identification of Calcium Integrin Binding Protein 1 (CIB1) Competitor (AID 1508620; active means well fitted curve in the direction sought with a large enough effect; an effect the other way counts as inactive or inconclusive;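 further: GST tagged CIB1 binding a fluorescein labelled alphaIIb integrin peptide tracer; top concentration of the series differs between compounds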). Summed up:
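CIB1-GST (1 uM final) and compound incubated 15 min at room temperature before adding FITC-alphaIIb peptide tracer (100 nM final). Competition for binding read by fluorescence polarization (ex 480, em 540) after another 15 min at room temperature.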
In general terms: In qHTS, concentration-response curves come from the screen itself.

In assay [2] the target is Cytochrome P450 2D6 (Homo sapiens) (UniProt P10635). The assay is described as follows: Cytochrome P450 family 2 subfamily D member 6 (CYP2D6) small molecule antagonists: luciferase biochemical (cell-free) qHTS assay (AID 1645840). Further: nearly all actives have a fitted effect of over 55% in size. Further: potency means the concentration at half of the fitted maximal effect. Summed up: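 P450-Glo luminescent screen: recombinant CYP2D6 enzyme–proluciferin substrate mix preincubated with compound 10 min at room temperature, then NADPH regeneration added for 1 h at room temperature. Detection reagent added for 20 min; luciferin light read as relative luminescence units.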
Sequence of Cytochrome P450 2D6 (Homo sapiens) (P10635 whole entry, looked up): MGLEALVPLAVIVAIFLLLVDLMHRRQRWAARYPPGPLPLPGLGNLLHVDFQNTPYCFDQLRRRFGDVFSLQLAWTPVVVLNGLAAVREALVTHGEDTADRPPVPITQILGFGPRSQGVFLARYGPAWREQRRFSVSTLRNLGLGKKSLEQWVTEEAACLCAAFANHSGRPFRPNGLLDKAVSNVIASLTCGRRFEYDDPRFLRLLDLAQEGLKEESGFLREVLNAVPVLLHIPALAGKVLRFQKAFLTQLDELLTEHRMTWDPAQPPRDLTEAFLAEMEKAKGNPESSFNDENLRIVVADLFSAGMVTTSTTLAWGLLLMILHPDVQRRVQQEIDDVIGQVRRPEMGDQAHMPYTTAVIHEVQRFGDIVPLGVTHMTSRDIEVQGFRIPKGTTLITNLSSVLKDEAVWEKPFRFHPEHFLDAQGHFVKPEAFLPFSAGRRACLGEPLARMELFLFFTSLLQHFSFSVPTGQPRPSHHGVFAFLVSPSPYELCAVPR

Assay [3] deals with Cytochrome P450 3A4 (Homo sapiens) (UniProt P08684). The assay is described as follows: Cytochrome P450 family 3 subfamily A member 4 (CYP3A4) small molecule antagonists: luciferase qHTS assay (AID 1645841). Further: nearly all actives have a fitted effect of over 45% in size. Summed up:
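Luminescent CYP3A4 activity readout: compounds plus enzyme-substrate mix 10 min at room temperature, reaction started with NADPH regenerating system for 1 h, stopped with detection reagent, read after 20 min. Ketoconazole served as control.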

Assay [4] deals with Cytochrome P450 2C9 (Homo sapiens) (UniProt P11712). The assay is described as follows: Cytochrome P450 family 2 subfamily C member 9 (CYP2C9) small molecule antagonists: luciferase biochemical (cell-free) qHTS assay (AID 1645842). Further: nearly all actives have a fitted effect of over 55% in size. Further: potency means the concentration at half of the fitted maximal effect. Summed up: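 Luminescence, after 20 min with luciferin detection reagent, reflected CYP2C9 turnover during a 1 h NADPH-driven reaction at 37C. Enzyme-substrate mix contained 0.4% bovine serum albumin and was preincubated with compound 10 min at room temperature.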
Sequence of Cytochrome P450 2C9 (Homo sapiens) (P11712 whole entry, looked up): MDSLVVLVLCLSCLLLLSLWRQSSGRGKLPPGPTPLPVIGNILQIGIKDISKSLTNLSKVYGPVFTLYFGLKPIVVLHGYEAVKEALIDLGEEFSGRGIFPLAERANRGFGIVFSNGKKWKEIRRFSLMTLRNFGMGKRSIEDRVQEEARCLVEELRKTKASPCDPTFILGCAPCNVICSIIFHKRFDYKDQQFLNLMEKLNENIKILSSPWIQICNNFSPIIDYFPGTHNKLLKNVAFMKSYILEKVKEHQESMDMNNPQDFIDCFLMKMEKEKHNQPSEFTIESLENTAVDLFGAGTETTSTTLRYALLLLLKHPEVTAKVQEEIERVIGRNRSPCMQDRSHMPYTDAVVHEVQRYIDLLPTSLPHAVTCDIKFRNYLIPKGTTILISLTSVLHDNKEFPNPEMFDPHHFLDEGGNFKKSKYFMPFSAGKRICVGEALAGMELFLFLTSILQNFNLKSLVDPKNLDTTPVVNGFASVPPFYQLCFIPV

Assay [5] can be described thus: Primary qHTS for inhibitors of nuclear receptor binding SET domain protein 2 (NSD2) in an isogenic RCH-ACV NSD2 p.E1099K mutant (9B) (AID 1645876; active means well fitted curve in the direction sought with a large enough effect; an effect the other way counts as inactive or inconclusive; further: nearly all actives have a fitted effect of over 70% in size).

Results filed as inconclusive are left out. Active and inactive are the calls of the source. Unless noted, the call rests on the fitted dose curve; in most records, active means well fitted curve in the direction sought with a large enough effect in the repeat runs; inconclusive means weak or mixed curves; inactive means no such curve, though single readings can be large; an effect the other way counts as inactive or inconclusive.

Sequence of Calcium and integrin-binding protein 1 (Homo sapiens) (Q99828 whole entry, looked up): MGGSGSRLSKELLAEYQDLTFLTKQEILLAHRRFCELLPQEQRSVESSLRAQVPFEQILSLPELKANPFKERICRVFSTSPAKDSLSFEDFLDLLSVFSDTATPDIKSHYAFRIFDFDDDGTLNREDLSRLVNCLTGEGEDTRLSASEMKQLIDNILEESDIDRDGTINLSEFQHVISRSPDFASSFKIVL
Sequence of Cytochrome P450 3A4 (Homo sapiens) (P08684 whole entry, looked up): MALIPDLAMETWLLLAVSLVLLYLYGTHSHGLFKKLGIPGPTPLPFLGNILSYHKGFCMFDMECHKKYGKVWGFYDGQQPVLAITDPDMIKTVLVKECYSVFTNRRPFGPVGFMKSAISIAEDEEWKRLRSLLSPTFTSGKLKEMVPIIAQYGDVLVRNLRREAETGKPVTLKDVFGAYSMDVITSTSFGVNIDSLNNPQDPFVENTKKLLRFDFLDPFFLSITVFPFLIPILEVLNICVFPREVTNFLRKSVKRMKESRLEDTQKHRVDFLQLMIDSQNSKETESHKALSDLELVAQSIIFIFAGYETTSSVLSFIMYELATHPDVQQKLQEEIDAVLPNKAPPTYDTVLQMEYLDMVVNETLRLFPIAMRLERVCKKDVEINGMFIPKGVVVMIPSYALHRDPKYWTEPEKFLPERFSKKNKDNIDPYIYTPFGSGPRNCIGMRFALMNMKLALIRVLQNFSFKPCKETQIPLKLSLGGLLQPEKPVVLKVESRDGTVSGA

In the case of `O=C(NC1CCC1)c1ccc(C#Cc2cccc(F)c2)nc1`, the Potency result in assay [1], in assay [2], in assay [3], in assay [4] and in assay [5] was “inactive” throughout.
Turning to `COc1ccc(CCN(C)CCCOc2nsc(-c3ccccc3)n2)cc1OC`, the Potency result in assay [1] was “inactive”. In addition, the Potency in assay [2] was 1.51 µM (active).
On to `CCNc1nc(Nc2cc(F)c(C(=O)N3CCOCC3)cc2OC)ncc1C(F)(F)F`, for which the Potency result in assay [1] and in assay [2] was “inactive” in each case. In addition, the Potency in assay [4] is 1.9 µM (active).
`Fc1ccc(N2CCN(CCC3OCCc4ccccc43)CC2)cc1` (stereo not given): the Potency entry in assay [1] and in assay [4] was “inactive” in each case. Moreover, the Potency in assay [2] was 1.9 µM (active).
With `COc1cc(C(=O)NC(=S)Nc2cccc(NC(=O)c3ccccc3)c2)cc(OC)c1OC`, the Potency entry in assay [1] and in assay [2] was “inactive” each time. Also, in assay [4], the Potency is 3.79 µM (active).
As to `N#Cc1cccc(C(=O)Nc2cc(-c3ccccc3)nn2-c2ccccc2)c1`, the Potency entry in assay [1] and in assay [2] was “inactive” in each case. Further, the Potency in assay [4] was 2.39 µM (active).
As for `Cc1cc(C(=O)Cn2cc(C#N)ccc2=O)c(C)n1Cc1ccccc1`, the Potency entry in assay [1] and in assay [2] was “inactive” each time. Moreover, the Potency in assay [4] was 16.9 µM (active).
Consider `Nc1nc2c(s1)CCN(Cc1ccc(Cl)cc1)CC2`, for which the Potency result in assay [1] was “inactive”. The Potency in assay [2] was 1.9 µM (active); in assay [4], 15.1 µM (active).
The corresponding values for `CC(C)(C)OC(=O)c1ncn2c1C(C)(C)Nc1ccccc1-2` are “inactive”, “inactive” and 10.7 µM (active).
In the case of `C=CCCN1CCC2(CC1)CN(C(=O)c1c(F)cccc1F)c1ccc(Cl)cc12`, the Potency entry in assay [1] is “inactive”. Besides, the Potency in assay [2] is 0.019 µM (active); in assay [4], 13.5 µM (active).
As to `O=c1[nH]c2ccc(C#CCN3CCC(Cc4ccccc4)CC3)cc2[nH]1`, the Potency result in assay [1] is “inactive”. Besides, the results for the Potency in assay [2] and in assay [4] were 0.338 µM (active) and 7.56 µM (active), respectively.
For the molecule `CCOc1cccc(NC(=O)c2ccc(N3CCCC3)c(C(F)(F)F)c2)c1`, the Potency entry in assay [1], in assay [2] and in assay [4] was “inactive” throughout.
Regarding `O=c1cc(N2CCOCC2)nc2c3ccccc3ccn12`, in assay [1], the Potency result was “inactive”. Moreover, the Potency in assay [2] is 19 µM (active); in assay [4], 15.1 µM (active).
For `CC[C@H](C(=O)Nc1ccccc1N1CCCC1)c1ccccc1`, the Potency entry in assay [1] is “inactive”. For the same molecule, the figures for the Potency in assay [2] and in assay [4] were 9.52 µM (active) and 7.56 µM (active), respectively.
The corresponding values for `COc1cc(-c2nc(N[C@H](CO)Cc3ccccc3)ccc2C(=O)NCCOc2ccccc2)cc(OC)c1OC` are “inactive”, 12 µM (active) and 1.51 µM (active).
The corresponding values for `CCc1cc2c(cc1CC)CC(NCC(O)c1ccc(O)c3[nH]c(=O)ccc13)C2` (stereo not given) are “inactive”, 9.52 µM (active) and “inactive”.
The corresponding values for `COc1ccc(S(=O)(=O)Nc2c(C)cc(C)cc2C)cc1` are “inactive”, “inactive” and 2.39 µM (active).
In the case of `NC(N)=NC(=O)c1cnn(-c2cccc3ncccc23)c1C1CC1`, the Potency entry in assay [1], in assay [2] and in assay [4] was “inactive” in each case.
`O=C(O)c1ccc(S(=O)(=O)N(Cc2ccc(OC(F)(F)F)cc2)c2ncc(C(F)(F)F)cc2Cl)cc1`: the Potency result in assay [1] and in assay [2] was “inactive” in each case. Further, the Potency in assay [4] is 23.9 µM (active).
For `Cc1cnn(-c2ccccc2)c1NC(=O)COCc1ccccc1`, the Potency result in assay [1] and in assay [2] was “inactive” each time. In assay [4], the Potency was 10.7 µM (active).
On to `O=C(N[C@H]1CCN(C(=O)c2cc(C(F)(F)F)cc(C(F)(F)F)c2)[C@H](Cc2ccc(Cl)cc2)C1)c1ccnc2ccccc12`, for which the Potency result in assay [1] and in assay [2] was “inactive” each time. For the same molecule, the Potency in assay [4] was 10.7 µM (active).
With `N#Cc1ccc(COc2ccc(-c3cccc4nc(NC(=O)C5CC5)nn34)cc2)cn1`, the Potency entry in assay [1] and in assay [2] was “inactive” throughout. For the same molecule, the Potency in assay [4] was 10.7 µM (active).
As to `CCC(C)c1ccc(NC(=O)Cn2cnc3c2c(=O)n(C)c(=O)n3C)cc1` (stereo not given), the Potency result in assay [1] and in assay [2] was “inactive” in each case. Further, the Potency in assay [4] is 12 µM (active).
Consider `CCCc1ccc(OCC(=O)N(Cc2nc(-c3cccnc3)no2)C(C)C)cc1`, for which, in assay [1], the Potency result was “inactive”. Besides, the Potency in assay [2] is 19 µM (active); in assay [4] it was 2.13 µM (active).
For `Fc1ccc(-c2nc(-c3c(F)cccc3F)[nH]c2-c2ccncc2)cc1` the same measures were “inactive”, 2.68 µM (active) and “inactive”.
The corresponding values for `CC(C)c1cc2c(N3CCN(C4=NCC(C)(C)S4)CC3)ncnc2s1` are “inactive”, 3.01 µM (active) and “inactive”.
For `C[C@H]1CO[C@@H]2Cn3cc(C(=O)NCc4ccc(F)cc4F)c(=O)c(O)c3C(=O)N12` the same measures were “inactive”, “inactive” and “inactive”.
Turning to `CCOc1ccc(-n2c(C(C)N(Cc3cccnc3)C(=O)Cc3ccc(F)c(C(F)(F)F)c3)nc3ncccc3c2=O)cc1` (stereo not given), in assay [1], the Potency entry is “inactive”. For the same molecule, the Potency in assay [2] was 23.9 µM (active); in assay [4], 4.77 µM (active).
Consider `COc1ccc(S(=O)(=O)N2CCC[C@H]2C(=O)Nc2cc(C)cc(C)c2)cc1`, for which the Potency result in assay [1] and in assay [2] was “inactive” each time. In addition, in assay [4], the Potency was 0.674 µM (active).
As for `O=C(c1ccc(Cl)cc1)N1CCN(c2ccnc3cc(Cl)ccc23)CC1`, in assay [1], the Potency result was “inactive”. The Potency in assay [2] and in assay [4] was 8.49 µM (active) in each case.
For `COc1ccc(OC)c(-c2ccc(NC(=O)c3ccncc3F)cc2)c1`, the Potency entry in assay [1] and in assay [2] was “inactive” in each case. In addition, in assay [4], the Potency is 1.51 µM (active).
For `COCCN(C(=O)c1cc(OC)c(OC)c(OC)c1)c1nc(-c2ccccc2)cs1`, the Potency result in assay [1] and in assay [2] was “inactive” in each case. Besides, the Potency in assay [4] is 4.77 µM (active).
For the molecule `C[C@@H]1C[C@H](C)CN(CCC(=O)Nc2ccc(Br)cc2)C1`, the Potency entry in assay [1] and in assay [4] was “inactive” in each case. For the same molecule, the Potency in assay [2] is 0.0674 µM (active).
